Sampled rows, rich in hits. Any-hit rate of the full collection: about 1.2%.
RGS7-Gao reg: human RGS7-Galphao interaction regulation. Multiplexed bead flow cytometry, RGS7-Galphao binding; actives lie on both sides. AID 1439. P09471. binding response (% of control), % at 10 µM. hit rate 0.35% among 220,000; in the data active = binding response below about 49% or above about 150%; inconclusive = no clear call, values can overlap the other calls; inactive = in between;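 note: fluorescent Galphao held in activated GDP-AlF4 state binding bead-coupled RGS7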
Target sequence (P09471 whole entry, looked up): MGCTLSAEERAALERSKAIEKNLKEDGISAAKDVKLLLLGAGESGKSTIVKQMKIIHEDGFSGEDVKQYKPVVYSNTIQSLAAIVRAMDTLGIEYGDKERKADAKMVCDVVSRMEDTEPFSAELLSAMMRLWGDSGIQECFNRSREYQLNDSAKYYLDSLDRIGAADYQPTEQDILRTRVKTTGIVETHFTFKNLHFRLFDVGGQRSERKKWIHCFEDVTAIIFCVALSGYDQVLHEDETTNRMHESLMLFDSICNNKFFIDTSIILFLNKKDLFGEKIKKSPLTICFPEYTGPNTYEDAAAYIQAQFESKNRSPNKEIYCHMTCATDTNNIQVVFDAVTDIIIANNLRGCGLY
GSH fluor: GSH bead compound fluorescence profile. fluorescence (KMESF) at 10 µM. hit rate 0.25% among 190,000. GSH beads flow cytometry, compound fluorescence 488/530 nm; active compounds read high; in the data active = fluorescence above about 89;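 note: glutathione beads carrying GST-tagged Bcl family fusion proteins plus one bare bead set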
RGS16-Gao: modulates binding between human RGS16 and Galphao. O15492+P09471. bead-based flow cytometry RGS16-Galphao binding, fluorescence; actives lie on both sides. binding response (% of control), % at 10 µM. hit rate 0.38% among 220,000. AID 1441; call rule not given here;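 note: Galphao activated by GDP with aluminum fluoride before binding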
Target sequence (O15492 whole entry, looked up): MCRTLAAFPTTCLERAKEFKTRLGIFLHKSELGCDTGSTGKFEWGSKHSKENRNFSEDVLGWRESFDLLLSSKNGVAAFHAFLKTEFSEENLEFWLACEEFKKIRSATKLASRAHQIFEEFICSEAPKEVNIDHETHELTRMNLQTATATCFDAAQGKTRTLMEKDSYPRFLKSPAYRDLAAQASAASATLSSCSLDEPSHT
Target sequence (P09471 whole entry, looked up): as the sequence (P09471 whole entry, looked up) above
RGS4-Gao reg: modulates binding of RGS4 to human Galphao; binding response (% of control), % at 10 µM; Multiplexed bead flow cytometry; actives lie on both sides; hit rate 0.33% among 220,000; AID 1415; in the data active = binding response below about 49% or above about 150%; inactive = in between;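 note: fluorescent Galphao activated with aluminum fluoride binding bead-coupled RGS4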
Avidin bead fluor: compound fluoresces at 488/530 nm on avidin beads; hit rate 0.38% among 220,000; AID 1775; fluorescence (KMESF) at 10 µM; compound fluorescence 488/530 nm, flow cytometry; active compounds read high; in the data active = fluorescence above about 47
RGS8-Gao reg: modulates binding of RGS8 to human Galphao. P09471. multiplexed bead flow cytometry; actives lie on both sides. response (percent of control binding), % at 10 µM. hit rate 0.34% among 220,000; in the data active = response below about 60% or above about 140%; inactive = in between;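 note: Galphao activated as the GDP aluminium fluoride complex binding bead-coupled RGS8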
Large screens that a line does not name were inactive; [ ] = remark or other dose.

Cc1nnc(SCc2nnc(-c3ccccc3)o2)n(N)c1=O	GSH fluor 264
O=C(NCc1ccc2c(c1)OCO2)c1ccc(COc2cccc(Cl)c2)o1	none
O=C(CNC(=O)C12CC3CC(CC(C3)C1)C2)N1CCN(S(=O)(=O)/C=C/c2ccccc2)CC1	none
CC(C)(C)c1cc(C(=O)Nc2ccccc2)ccn1	GSH fluor 103
CCOC(=O)c1ccc(S(=O)(=O)N2CCN(CC(=O)NC(=O)NC3CCCCC3)CC2)cc1	RGS7-Gao reg 176[activator], RGS16-Gao 185[activator], RGS4-Gao reg 188[activator], RGS8-Gao reg 152[activator]
CC(O)C1C(=O)OC2(C)CC(C)(C)NC(=S)N12 (stereo not drawn)	GSH fluor 119
CCC(C)NC(=O)C1c2cc(OC)c(OC)cc2C(=O)N(C)C1c1ccc(OC)cc1 (stereo not drawn)	none
Cc1cc(C)c(S(C)(=O)=O)c(Oc2cccc(C(F)(F)F)c2)n1	none
Cc1ccc(C(=O)OCC(=O)N2CCc3ccccc32)cc1	Avidin bead fluor 50
O=C(COc1ccc(Br)cc1)N1CCN(c2ccc([N+](=O)[O-])c(N3CCCCC3)c2)CC1	none
CC1CCN(S(=O)(=O)c2cccc(C(=O)NCc3cccs3)c2)CC1	none
COC(=O)c1ccccc1NC(=O)CSc1nc(O)cc(=O)n1C1CCCC1	Avidin bead fluor 54
COc1cc(CN2CCC(C(=O)N3CCN(c4ccccc4F)CC3)CC2)cc(OC)c1OC	none
O=C(CN1C(=O)c2ccccc2S1(=O)=O)NCCC1=CCCCC1	GSH fluor 117
CCCn1nnc(NC(=O)c2cccc(OCC(C)C)c2)n1	GSH fluor 264
O=C(Nc1ccccc1N1CCCC1)c1cccc(Cl)c1Cl	none
Cc1ccc(/C=C2\CCC3=C2OC(N)=C(C#N)C3c2ccc(C)cc2)cc1 (stereo not drawn)	Avidin bead fluor 66
CC(C)NC(=O)COC(=O)c1ccc(Oc2ccccc2)cc1	GSH fluor 265
COC(=O)c1ccc(Cn2nc([N+](=O)[O-])c(Br)c2C)cc1	RGS7-Gao reg inconclusive (no result: GSH fluor)
CC1CN(C(=O)/C=C/c2ccc([N+](=O)[O-])s2)CC(C)O1 (stereo not drawn)	none
COc1ccc2cc(CN(CC3CCCO3)C(=S)Nc3ccccc3)c(=O)[nH]c2c1 (stereo not drawn)	none
O=C(CSc1nnc2scc(-c3ccccc3)n12)Nc1nsc(-c2ccccc2)n1	none
COc1ccc(NC(=O)CC2SC(=Nc3ccccc3)NC2=O)c(OC)c1 (stereo not drawn)	none
CC1CCN(S(=O)(=O)c2cccc(C(=O)NCc3ccco3)c2)CC1	GSH fluor 159
Cc1ccc(C(C)C)c(OCc2nn(CC(=O)c3ccc(Cl)cc3)c3[n+]2CCCCC3)c1	none
O=C(CSc1nnc(-c2c[nH]c3ccccc23)o1)N1CCCCC1	Avidin bead fluor 57
O=C(C1CCN(S(=O)(=O)N2CCC3(CC2)OCCO3)CC1)N1CCC(Cc2ccccc2)CC1	RGS7-Gao reg 298[activator], RGS16-Gao 526[activator], RGS4-Gao reg 387[activator], Avidin bead fluor 233
CS(=O)(=O)c1ccc2nc(NC(=O)c3cccs3)sc2c1	Avidin bead fluor 56
COc1ccc(NC(=O)CSc2ccc3c4c(cccc24)C(=O)c2ccccc2-3)cc1	Avidin bead fluor 49
CSCCC(NC(=O)c1cccc([N+](=O)[O-])c1)c1nc2ccccc2[nH]1 (stereo not drawn)	none
CCc1c(C)sc(NC(=O)c2cccs2)c1C(=O)OC(C)C	none
O=C(O)c1ccccc1Sc1c([N+](=O)[O-])cc(C(F)(F)F)cc1[N+](=O)[O-]	none
CCOC(=O)CN(C(=O)CSc1nnc2c(n1)[nH]c1c(C)cc(C)cc12)c1ccccc1	GSH fluor 257
CCOC(=O)C1(C)NC(c2cccs2)C2C(=O)N(c3ccc(OC)cc3)C(=O)C21 (stereo not drawn)	none
COc1ccc(C(C(=O)NC(C)(C)C)N(C(=O)Cn2nnc3ccccc32)c2cccc(C(C)=O)c2)cc1O (stereo not drawn)	RGS7-Gao reg inconclusive (no result: GSH fluor)
CC(Sc1nnc(Cc2cccs2)n1C1CCCCC1)C(=O)N1CCc2ccccc21 (stereo not drawn)	Avidin bead fluor 48
COc1c(Cl)cc(Cl)cc1C(=O)Nc1ccc(C(=O)O)cc1	none
COC(=O)CCC(=O)NNC(=O)CCCOc1ccc(Cl)cc1Cl	none
Cc1nc(NCc2ccco2)c2c(C)c(C)sc2n1	none
Cc1nnc(SCC(=O)Nc2ccccc2)n(N)c1=O	Avidin bead fluor 55
CC1(c2ccccc2)NC(=O)N(CCOc2ccccc2)C1=O (stereo not drawn)	GSH fluor 263
Cc1cc(C(=O)NCC(=O)OC(C(=O)Nc2cc(C(F)(F)F)ccc2Cl)c2ccccc2)ccc1[N+](=O)[O-] (stereo not drawn)	GSH fluor 257
COc1ccc(Cl)cc1C(=O)NNC(=S)NC(=O)c1cc(-c2ccc(Cl)cc2)nc2ccccc12	RGS7-Gao reg 21.2, RGS16-Gao 18.6, RGS4-Gao reg 11.2, RGS8-Gao reg 37.0
N#CC1=C(N)Oc2n[nH]c(-c3cccs3)c2C1c1cccs1 (stereo not drawn)	Avidin bead fluor 48
CCn1c(=O)c(C(=O)Nc2nc3ccccc3[nH]2)c(O)c2ccccc21	GSH fluor 114
COc1ccc(CNc2nc3ccccc3n2C)c(O)c1	RGS7-Gao reg inconclusive (no result: GSH fluor)
O=C(Nc1ccc(F)cc1)/C(=C1/CCCCCN1)[N+](=O)[O-]	RGS7-Gao reg inconclusive (no result: GSH fluor)
Cc1sc2nc3c4ccccc4c(NCc4ccco4)nn3c(=O)c2c1C	Avidin bead fluor 65
COCC(=O)N(Cc1nc2sc(C)c(C)c2c(=O)[nH]1)C1CCCCC1	RGS7-Gao reg inconclusive (no result: GSH fluor)
O=C(Cn1cnc2ccccc21)OCC(=O)N1CCCc2ccccc21	GSH fluor 253
CCC1(CC)C(=O)N(C)C(=O)NC1=Nc1ccccc1	GSH fluor 273
O=C(Oc1cc(Cl)ccc1Cl)c1ccc(N2CCOCC2)c([N+](=O)[O-])c1	none
CN(C)/C=C1\SC(=S)N(N2C(=O)C3C4C=CC(C4)C3C2=O)C1=O (stereo not drawn)	none
COc1ccc(N2CCN(C(=O)COc3ccc4ccccc4c3)CC2)cc1	Avidin bead fluor 53
CC(=O)Nc1ccc(C(=O)Nc2nc(-c3cccnc3)cs2)cc1	RGS7-Gao reg inconclusive, Avidin bead fluor 63
Cc1ccc(-c2cc(C(F)(F)F)c(C#N)c(=O)[nH]2)cc1	none
COc1ccc(CNC(=O)CN(Cc2ccccc2)C(=O)c2csnn2)cc1	none
c1coc(CNC2CCCCC2)c1	none
CC(C)c1ccc(OCC(=O)N(Cc2ccccc2)c2ccccn2)cc1	none
CCOc1ccccc1N1C(=O)CC(Nc2ccc(N3CCOCC3)cc2)C1=O (stereo not drawn)	GSH fluor 245
COc1cc(C2/C(=C(/O)c3ccc(OCC(C)C)cc3)C(=O)C(=O)N2CCN(C)C)ccc1O (stereo not drawn)	GSH fluor 262
CCOc1c(Br)cc(/C=C2/SC(=O)N(CC(=O)N3CCCC3)C2=O)cc1OC	none
CCOc1ccccc1N1CC(C(=O)Nc2ccc3c(c2)OCCO3)CC1=O (stereo not drawn)	RGS7-Gao reg inconclusive
CC(C)c1cc(C(=O)NNC(=S)NCc2ccco2)c(O)c(C(C)C)c1	none

Screening results (PubChem)
